Results filed as inconclusive are left out. Calls of active or inactive are those of the source. Unless noted, the call rests on the fitted dose curve; in most records, active means well fitted curve in the direction sought with a large enough effect in the repeat runs; inconclusive means weak or mixed curves; inactive means no such curve, though single readings can be large; an effect the other way counts as inactive or inconclusive.
Assays:
[1] = qHTS assay to identify small molecule agonists of the estrogen receptor alpha (ER-alpha) signaling pathway in the presence of an antagonist - cell viability counter screen (AID 1259386);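 further: series mostly up to about 92 µM; cells exposed to compounds for 22 h at 37 °C before the viability read; nearly all actives have a fitted effect of over 30% in size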
Outline: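 In this counter screen, compound effects on VM7Luc4E2 viability were tested in the presence of the antagonist ICI-182,780 at 10.0nM final. Compounds were dosed at 15 concentrations, exposure lasted 22hr, and the CellTiter-Fluor signal was read.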

[2] = molecular target: Progesterone receptor (Homo sapiens) (UniProt P06401); assay: qHTS assay to identify small molecule antagonists of the progesterone receptor (PR) signaling pathway (AID 1346795; active means well fitted inhibition curve with a large enough effect in the signal ratio in the repeat runs, not every such curve was filed as active; the % refers to the signal ratio; further: potency means the concentration at half of the fitted maximal effect)
Outline: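 In HEK293T cells bearing the PR-UAS-bla reporter, compound effects on promegestone-driven (1 nM) beta-lactamase expression are assessed after 16 hr using a fluorescent FRET substrate incubated 2 hr at room temperature.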

[3] = qHTS assay to identify small molecule antagonists of the progesterone receptor (PR) signaling pathway - cell viability counter screen (AID 1346798); further: series mostly up to about 92 µM; nearly all actives have a fitted effect of over 50% in size
Outline: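 Following a 4 hr attachment, PR-UAS-bla HEK293T cells in charcoal-stripped FBS medium were exposed to compounds with R5020 for 16 hr; CellTiter-Glo was added and luminescence read after 30 min at room temperature.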

[4] = qHTS assay to identify small molecule antagonists of the TGF-beta/Smad signaling pathway - cell viability counter screen (AID 1346824); further: nearly all actives have a fitted effect of over 50% in size
Outline: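 SBE-bla HEK 293T cells were plated overnight at 37 C, then given compounds in DMSO plus TGF-beta1 (added as 0.25 ng/mL solution) for 5 hr. After the bla read, CellTiter-Glo was added to the same wells and luminescence read after 30 min at room temperature.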

[5] = qHTS assay to identify small molecule agonists of the TGF-beta/Smad signaling pathway - cell viability counter screen (AID 1346829); further: top concentration of the series differs between compounds; nearly all actives have a fitted effect of over 45% in size
Outline: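 Same-well cytotoxicity: CellTiter-Glo added after the 2 hr room-temperature beta-lactamase substrate step, luminescence measured 30 min later; cells had 5 hr of compound at 37 C.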

[6] = qHTS assay to identify small molecule agonists of the TGF-beta/Smad signaling pathway (AID 1346859; active means well fitted activation curve with a large enough effect in the signal ratio in the repeat runs, not every such curve was filed as active; the % refers to the signal ratio; further: series mostly up to about 77 µM)
Outline: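 Each well held 4,000 SBE-bla HEK 293T cells incubated overnight before compound addition; 5 hr later the cleavable FRET substrate went on for 2 hr at room temperature, and fluorescence was read at two emissions.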

[7] = molecular target: Thyrotropin-releasing hormone receptor (Homo sapiens) (UniProt P34981); assay: qHTS assay to identify small molecule antagonists of the thyrotropin-releasing hormone receptor (TRHR) signaling pathway (AID 1346877; active means well fitted inhibition curve with a large enough effect in the repeat runs, not every such curve was filed as active; further: series mostly up to about 51 µM)
Outline: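 Kinetic fluorescence (3 min, 1 s resolution) following stimulation with TRH at 1 nM final; HEK293 cells bearing human TRHR; 5 min compound preincubation at RT; concentration-response over 15 points, triplicates.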

[8] = molecular target: Thyrotropin-releasing hormone receptor (Homo sapiens) (UniProt P34981); assay: qHTS assay to identify small molecule agonists of the thyrotropin-releasing hormone receptor (TRHR) signaling pathway (AID 1346891; calls by dose curve; further: series mostly up to about 58 µM)
Outline: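 Screening of agonists relied on calcium signalling in HEK293 cells expressing human TRHR: dye loading 2 h at 37 °C preceded compound addition and a 3-min fluorescence time course.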

[9] = molecular target: Progesterone receptor (Homo sapiens) (UniProt P06401); assay: qHTS assay to identify small molecule agonists of the progesterone receptor (PR) signaling pathway (AID 1346784; calls by dose curve; further: nearly all actives have a fitted effect of over 30% in size)
Outline: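 Compounds were tested for PR agonism in HEK 293T cells bearing a beta-lactamase gene under UAS control. Treatment lasted 16 hr at 37C; signal came from fluorescence of a FRET substrate.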

[10] = qHTS assay to identify small molecule agonists of the progesterone receptor (PR) signaling pathway - cell viability counter screen (AID 1346799; calls by dose curve; further: nearly all actives have a fitted effect of over 45% in size; further: potency means the concentration at half of the fitted maximal effect)
Outline: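 Here, 3,000 PR-UAS-bla HEK293T cells per well were treated with compounds for 16 hr after a 6 hr preincubation at 37C and 5% CO2; cell viability is the CellTiter-Glo luminescence signal.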

Measured: Potency

Thyrotropin-releasing hormone receptor (Homo sapiens), sequence (P34981 whole entry, looked up): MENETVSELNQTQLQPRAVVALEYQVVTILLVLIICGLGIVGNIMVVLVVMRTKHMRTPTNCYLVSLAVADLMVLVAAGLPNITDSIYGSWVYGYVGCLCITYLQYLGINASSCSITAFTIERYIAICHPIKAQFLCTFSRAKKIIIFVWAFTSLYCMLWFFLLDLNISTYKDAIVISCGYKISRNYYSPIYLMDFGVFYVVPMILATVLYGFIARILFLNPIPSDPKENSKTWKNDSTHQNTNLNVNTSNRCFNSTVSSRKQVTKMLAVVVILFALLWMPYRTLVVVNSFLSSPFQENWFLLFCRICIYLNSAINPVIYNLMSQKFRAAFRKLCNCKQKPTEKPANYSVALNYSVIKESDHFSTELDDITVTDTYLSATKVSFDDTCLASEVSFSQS
Progesterone receptor (Homo sapiens), sequence (P06401 whole entry, looked up): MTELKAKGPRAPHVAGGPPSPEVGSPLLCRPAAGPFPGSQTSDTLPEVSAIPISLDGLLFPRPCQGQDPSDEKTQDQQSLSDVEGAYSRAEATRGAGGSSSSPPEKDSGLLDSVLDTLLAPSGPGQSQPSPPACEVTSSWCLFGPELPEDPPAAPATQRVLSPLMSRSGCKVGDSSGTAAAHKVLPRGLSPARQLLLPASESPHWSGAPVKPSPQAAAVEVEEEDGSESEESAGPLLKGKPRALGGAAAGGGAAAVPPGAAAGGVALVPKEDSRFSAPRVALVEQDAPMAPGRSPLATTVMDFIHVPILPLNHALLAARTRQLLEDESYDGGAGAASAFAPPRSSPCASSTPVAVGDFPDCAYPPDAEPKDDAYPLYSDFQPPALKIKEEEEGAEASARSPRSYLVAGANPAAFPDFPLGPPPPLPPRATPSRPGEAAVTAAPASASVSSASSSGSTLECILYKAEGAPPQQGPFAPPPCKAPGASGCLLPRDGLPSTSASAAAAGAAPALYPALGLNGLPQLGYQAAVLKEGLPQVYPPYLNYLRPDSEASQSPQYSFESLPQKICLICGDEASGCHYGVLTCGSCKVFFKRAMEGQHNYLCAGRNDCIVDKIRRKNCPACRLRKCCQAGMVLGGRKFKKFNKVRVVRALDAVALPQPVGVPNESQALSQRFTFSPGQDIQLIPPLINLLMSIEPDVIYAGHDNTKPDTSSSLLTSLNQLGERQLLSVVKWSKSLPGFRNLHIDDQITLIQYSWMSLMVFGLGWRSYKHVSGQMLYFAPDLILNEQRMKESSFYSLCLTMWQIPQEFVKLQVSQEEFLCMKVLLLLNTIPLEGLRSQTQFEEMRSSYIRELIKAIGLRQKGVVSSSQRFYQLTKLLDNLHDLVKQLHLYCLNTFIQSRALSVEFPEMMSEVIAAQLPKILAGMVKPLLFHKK

CCC(Cl)[N+](=O)[O-] (stereo not given)
not listed: [9] | [10]
inactive: all other assays above

COc1cc(OC)nc(NC(=O)NS(=O)(=O)c2ncccc2C(=O)N(C)C)n1
not listed: [1]
inactive: all other assays above

CN/C(=N\[N+](=O)[O-])NCC1CCOC1 (stereo not given)
not listed: [2] | [9] | [10]
inactive: all other assays above

COP(=S)(OC)Oc1ccc(S(N)(=O)=O)cc1
not listed: [1]
inactive: all other assays above

O=C1OC(CCN2CCCCC2)OC1(c1ccccc1)c1ccccc1 (stereo not given)
inactive: [1] | [3] | [4] | [5] | [7] | [8]

CCOP(=S)(OCC)Oc1nc(Cl)n(C(C)C)n1
not listed: [9] | [10]
inactive: all other assays above

CNNC
not listed: [2] | [9] | [10]
inactive: all other assays above

N#CC(Cl)(Cl)Cl
inactive: [1] | [3] | [4] | [5]

CC(C)[N+](=O)[O-]
not listed: [1]
inactive: all other assays above

CS(=O)(=O)c1cc(C(F)(F)F)ccc1C(=O)c1cnoc1C1CC1
inactive: [1] | [2] | [10] | [4] | [5] | [6]

COP(=S)(OC)Oc1c(Cl)cc(C)cc1Cl
active: [2] 27.3 µM
not listed: [3] | [9] | [10]
inactive: all other assays above

COc1cccc(C(=O)NN(C(=O)c2cc(C)cc(C)c2)C(C)(C)C)c1C
not listed: [1]
inactive: all other assays above

CC1(C)COP(Oc2ccccc2)OC1
not listed: [2] | [9]
inactive: all other assays above

OC(c1ccc(F)cc1)(c1cncnc1)c1ccccc1Cl (stereo not given)
active: [2] 48.6 µM
not listed: [9] | [10]
inactive: all other assays above

CC(N)=S
not listed: [1]
inactive: all other assays above

CN(C)CCc1ccc(O)cc1
not listed: [1]
inactive: all other assays above

Clc1cccc(N2CCNCC2)c1
inactive: [9] | [2] | [4] | [5] | [6]

CC(C)CC(N(C)C)C1(c2ccc(Cl)cc2)CCC1 (stereo not given)
not listed: [1] | [6] | [10]
inactive: all other assays above

COC(=O)c1ccccc1S(=O)(=O)NC(=O)Nc1nc(C)cc(C)n1
inactive: [2] | [3] | [5] | [6] | [7] | [8]

CN1C(=S)CN=C(c2ccccc2)c2cc(Cl)ccc21
active: [2] 21.1 µM
inactive: [9] | [4] | [5] | [7] | [8]

CC(CC(C#N)(c1ccccc1)c1ccccc1)N(C)C (stereo not given)
inactive: [9] | [4] | [5] | [6] | [7] | [8]

CSc1nc(N=[N+]=[N-])nc(NC(C)C)n1
not listed: [1] | [2] | [6]
inactive: all other assays above

Cc1ncc2n1-c1ccc(Cl)cc1C(c1ccccc1F)=NC2
inactive: [9] | [4] | [5] | [6] | [8]

C[C@H]1CCC[C@H](O)CCCCCc2cc(O)cc(O)c2C(=O)O1
inactive: [9] | [4] | [5] | [6] | [7] | [8]

CC1=C(C(=O)Nc2ccccc2)S(=O)(=O)CCO1
inactive: [4] | [5] | [6]

O=C(Nc1ccccc1)N(Cc1ccc(Cl)cc1)C1CCCC1
not listed: [1] | [2] | [10]
inactive: all other assays above

CC(C)COP(=O)(OCC(C)C)OCC(C)C
not listed: [1] | [9]
inactive: all other assays above

CCCCOC(=O)c1ccccc1N
not listed: [1] | [10]
inactive: all other assays above

COc1ccc2c(c1OC)CN1CCc3cc4c(cc3C1C2)OCO4 (stereo not given)
not listed: [1] | [2]
inactive: all other assays above

O=[N+]([O-])c1cccc2cccnc12
not listed: [1] | [9]
inactive: all other assays above

c1cc[c]([Hg][c]2ccccc2)cc1
inactive: [9] | [3] | [5] | [6] | [7] | [8]

C[C@]1(O)CC[C@H]2[C@@H]3CCC4=CC(=O)CC[C@]4(C)[C@@]3(F)[C@@H](O)C[C@@]21C
inactive: [3] | [5] | [6]

N#Cc1ccncc1
inactive: [9] | [3] | [10] | [4] | [5]

CCCCOC(=O)c1ccccc1C(=O)O
inactive: [9] | [2] | [4] | [5]

O=[N+]([O-])c1ccc2c3c(cccc13)CC2
active: [2] 24.3 µM
not listed: [1] | [9] | [10]
inactive: all other assays above

CNC(=O)Oc1ccccc1C1OCCO1
not listed: [1] | [10]
inactive: all other assays above

O=NN1CCN(N=O)CC1
not listed: [1] | [9]
inactive: all other assays above

O=C1OC(c2ccc(O)c(S(=O)(=O)O)c2)(c2ccc(O)c(S(=O)(=O)O)c2)c2c(Br)c(Br)c(Br)c(Br)c21
inactive: [2] | [3] | [10] | [4] | [5] | [6]

CC(C)(C)C(=O)C(Oc1ccc(Cl)cc1)n1cncn1 (stereo not given)
inactive: [4] | [5] | [7] | [8]

Nc1cc(Cl)ccc1O
not listed: [1] | [2] | [9]
inactive: all other assays above

CCOC(=O)C(c1c(O)c2ccccc2oc1=O)c1c(O)c2ccccc2oc1=O
not listed: [1] | [10]
inactive: all other assays above

COc1cc2c(cc1OC)[C@@]13CCN4CC5=CCO[C@H]6CC(=O)N2[C@H]1[C@H]6[C@H]5C[C@H]43
not listed: [1] | [10]
inactive: all other assays above

COC(=O)C(c1ccccc1)C1CCCCN1 (stereo not given)
not listed: [1] | [2]
inactive: all other assays above

O=C(N[C@H]1CN2CCC1CC2)c1cc2ccoc2cn1
not listed: [1] | [10]
inactive: all other assays above

CCN(CC)CCOC(=O)C(C)(c1ccccc1)c1ccccc1
inactive: [2] | [3] | [4] | [5] | [7] | [8]

CCCSP(=O)(OCC)Oc1ccc(Br)cc1Cl (stereo not given)
active: [2] 11.8 µM
not listed: [1] | [3] | [10]
inactive: all other assays above

c1coc(-c2nc3ccccc3[nH]2)c1
not listed: [1] | [6] | [10]
inactive: all other assays above

Fc1ccc(C2(Cn3cncn3)OC2c2ccccc2Cl)cc1 (stereo not given)
not listed: [1] | [2] | [10]
inactive: all other assays above

CCNc1nc(NC(C)C)nc(OC)n1
not listed: [1] | [2] | [9]
inactive: all other assays above

COc1cc(C[C@@H](C)N)c(OC)cc1C
not listed: [1] | [10]
inactive: all other assays above

ClCCCN1CCN(c2cccc(Cl)c2)CC1
active: [10] 1.19 µM
not listed: [1] | [2] | [9]
inactive: all other assays above

CC1CCC(=O)O1 (stereo not given)
not listed: [1] | [3]
inactive: all other assays above

COC(=O)COc1ccc(Cl)cc1Cl
not listed: [1] | [6] | [9]
inactive: all other assays above

CCCCP(CCCC)CCCC
not listed: [1] | [9]
inactive: all other assays above
